# According to the supplement of paper PMC9262897, “Low-cost anti-mycobacterial drug discovery using engineered E. coli” (Nature Communications, 2022):
# Structures can show the parent of a compound that is named as a salt. ± gives the standard deviation of the averaged measurements.
# Tested on: E. coli TESEC Mtb Alr
# Assay: growth (OD600 after 10 h); higher = more growth (less inhibition)
# Details: arabinose 10000000 nM; compound 0.1 mM; raw OD600 reference: median of DMSO wells 0.146, cell-free background 0.041
# Method: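 TESEC Mtb Alr E. coli, or the Alr+ wild-type control, in 384-well plates with Prestwick library compounds at 0.1 mM and 1% DMSO, across arabinose induction levels of 1E3 to 1E7 nM. Growth is read as OD600 after 10 h at 37 °C in triplicate biological replicates.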
row,Compound,growth
1,CC1(C)O[C@@H]2C[C@H]3[C@@H]4C[C@H](F)C5=CC(=O)C=C[C@]5(C)[C@@]4(F)[C@@H](O)C[C@]3(C)[C@]2(C(=O)CO)O1 [Fluocinolone acetonide],0.144 ± 0.0033
2,O=C1CC[C@@H](C(=O)N2CSC[C@H]2C(=O)O)N1 [Pidotimod],0.135 ± 0.0014
3,Cc1cc(NS(=O)(=O)c2ccc(N)cc2)no1 [Sulfamethoxazole],0.139 ± 0.0076
4,"CN(Cc1cnc2nc(N)nc(N)c2n1)c1ccc(C(=O)N[C@@H](CCC(=O)O)C(=O)O)cc1 (racemic) [Amethopterin (R,S)]",0.144 ± 0.0042
5,CN(C)CCCN1c2ccccc2CCc2ccc(Cl)cc21 [Clomipramine hydrochloride],0.0473 ± 0.0044
6,CN1CCN2c3ccccc3Cc3ccccc3C2C1 (stereo not given) [Mianserine hydrochloride],0.17 ± 0.0078
7,CCCN(CCC)C(=O)C(CCC(=O)O)NC(=O)c1ccccc1 (stereo not given) [Proglumide],0.17 ± 0.0066
8,CCCCOc1ccc(CC(=O)NO)cc1 [Bufexamac],0.0983 ± 0.0016
9,CC(C)CC(=O)N[C@H](C(=O)N[C@H](C(=O)N[C@@H](CC(C)C)[C@@H](O)CC(=O)N[C@@H](C)C(=O)N[C@@H](CC(C)C)[C@@H](O)CC(=O)O)C(C)C)C(C)C [Pepstatin A],0.15 ± 0.0034
10,CO[C@@]1(NC(=O)C2SC(=C(C(N)=O)C(=O)O)S2)C(=O)N2C(C(=O)O)=C(CSc3nnnn3C)CS[C@@H]21 (stereo not given in full) [Cefotetan],0.03917 ± 5.8e-05
11,CC[N+](CC)(CC)CCC(O)(c1ccccc1)C1CCCCC1 (stereo not given) [Tridihexethyl chloride],0.144 ± 0.0075
12,O=C1c2ccccc2C(=O)C1c1ccccc1 [Phenindione],0.147 ± 0.004
13,CC(C)NC(=N)NC(=N)Nc1ccc(Cl)cc1 [Proguanil hydrochloride],0.142 ± 0.0028
14,Cc1[nH]cnc1CN1CCc2c(c3ccccc3n2C)C1=O [Alosetron hydrochloride],0.1498 ± 0.001
15,O=c1cc(-c2ccc(O)c(O)c2)oc2cc(O)cc(O)c12 [Luteolin],0.0518 ± 0.0022
16,O=C1OC(CN2CCOCC2)CN1/N=C/c1ccc([N+](=O)[O-])o1 (stereo not given) [Furaltadone hydrochloride],0.0427 ± 0.0014
17,O=C(c1ccc(OCCN2CCCCC2)cc1)c1c(-c2ccc(O)cc2)sc2cc(O)ccc12 [Raloxifene hydrochloride],0.0448 ± 0.003
18,CNS(=O)(=O)Cc1ccc2[nH]cc(CCN(C)C)c2c1 [Sumatriptan succinate],0.137 ± 0.0028
19,Cc1ccc(C)c(OCCCC(C)(C)C(=O)O)c1 [Gemfibrozil],0.121 ± 0.0017
20,O=C(NCC(O)CO)c1c(I)c(C(=O)NCC(O)CO)c(I)c(N(CCO)C(=O)CO)c1I (stereo not given) [Ioversol],0.169 ± 0.0037

row,Compound,growth
1,CN(C)CCOC(c1ccc(Cl)cc1)c1ccccn1 (stereo not given) [Carbinoxamine maleate salt],0.13 ± 0.011
2,C=CCSCC1Nc2cc(Cl)c(S(N)(=O)=O)cc2S(=O)(=O)N1 (stereo not given) [Althiazide],0.141 ± 0.0034
3,CC(=O)OCC(=O)[C@@]1(O)[C@H](C)C[C@H]2[C@@H]3CCC4=CC(=O)C=C[C@]4(C)[C@@]3(F)[C@@H](O)C[C@@]21C [Dexamethasone acetate],0.1362 ± 0.00044
4,CC(C)(C)NCC(O)c1ccc(O)c(CO)c1 (stereo not given) [Salbutamol],0.137 ± 0.0049
5,"CC(C)NCC(O)c1cc(O)cc(O)c1 (stereo not given) [Metaproterenol sulfate, orciprenaline sulfate]",0.144 ± 0.0048
6,CN(CCOc1ccc(NS(C)(=O)=O)cc1)CCc1ccc(NS(C)(=O)=O)cc1 [Dofetilide],0.133 ± 0.0023
7,N=c1nc(N2CCCCC2)cc(N)n1O [Minoxidil],0.148 ± 0.0099
8,Clc1ccccc1C(c1ccccc1)(c1ccccc1)n1ccnc1 [Clotrimazole],0.0448 ± 0.0032
9,CC(=O)Oc1ccccc1C(=O)Nc1ncc([N+](=O)[O-])s1 [Nitazoxanide],0.0448 ± 0.0011
10,CCOc1ccccc1OC(c1ccccc1)C1CNCCO1 (stereo not given) [Reboxetine mesylate],0.1507 ± 0.0007
11,NC(=O)c1cc[n+](CC2=C(C(=O)[O-])N3C(=O)[C@@H](NC(=O)[C@@H](c4ccccc4)S(=O)(=O)O)[C@H]3SC2)cc1 [Cefsulodin sodium salt],0.145 ± 0.0069
12,CC(C)(C)NC(=O)[C@@H]1C[C@@H]2CCCC[C@@H]2CN1C[C@@H](O)[C@H](Cc1ccccc1)NC(=O)[C@H](CC(N)=O)NC(=O)c1ccc2ccccc2n1 [Saquinavir mesylate],0.0524 ± 0.0032
13,CCCCOC(=O)c1ccc(O)cc1 [Butylparaben],0.15 ± 0.0048
14,Cc1cn[nH]c1 [Fomepizole],0.137 ± 0.0022
15,NC1CCN(c2nc3c(cc2F)c(=O)c(C(=O)O)cn3-c2ccc(F)cc2F)C1 (stereo not given) [Tosufloxacin hydrochloride],0.0575 ± 0.0043
16,CN(C)CCN1C(=O)c2ccccc2N(C)c2ccccc21 [Dibenzepine hydrochloride],0.139 ± 0.0036
17,Nc1nc(NC2CC2)c2ncn([C@H]3C=C[C@@H](CO)C3)c2n1 [Abacavir Sulfate],0.133 ± 0.0075
18,O=C(NCCN1CCOCC1)c1ccc(Cl)cc1 [Moclobemide],0.136 ± 0.0024
19,CC(C)C[C@H](NC(=O)[C@@H](O)[C@H](N)Cc1ccccc1)C(=O)O [Ubenimex],0.132 ± 0.0031
20,CC(C(=O)O)c1ccc(-c2ccccc2)c(F)c1 (stereo not given) [Flurbiprofen],0.1346 ± 0.00075
